18 compounds from PubChem BioAssay (NCI) can be followed below.

Compounds without any hit were thinned out: in the full panel of roughly 83,000, 20% have a hit.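 Note: values are percent growth. 100 is the growth of untreated cells, values between 100 and 0 indicate rising inhibition; between -100 and 0 indicates cell death.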 A number with no mark means an inactive call. Activity calls are given as the source filed them. Rule for the calls: active = growth percent below 10; inactive = the rest.

Test systems include DU-145 prostate; MALME-3M melanoma; MDA-MB-231 breast; RXF 393 renal; SF-268 CNS; SF-295 CNS; SF-539 CNS; UACC-257 melanoma; M14 melanoma.
Common to all, as to experiment: NCI-60 one-dose screen, 48 h (100 = growth as untreated, 0 = no growth, -100 = all killed)
Common to all, as to conditions: 10 µM unless noted

Turning to `COCCCN1CC(O)=C(c2nc(-c3ccc(C)cc3)cs2)C1=N`, the growth in the experiment on DU-145 prostate is 102%; in the experiment on MALME-3M melanoma, 101%; in the experiment with MDA-MB-231 breast, 96.1%; in the experiment with RXF 393 renal, 94.3%; in the experiment on SF-268 CNS, 223%; with SF-295 CNS it was 123%. Moreover, the growth in the experiment on SF-539 CNS is 96.9%; in the experiment on UACC-257 melanoma, 83.7%; in the experiment on M14 melanoma, 100%.
For the compound `CCCCC/C=C/C(C)=C/C1CC(C)C/C=C/CCC(O)C(OC(N)=O)CCC(C)CC(O)C(C)C(=O)O1` (stereo unspecified), the growth with DU-145 prostate is 79.5%; with MALME-3M melanoma it was 101%; with RXF 393 renal it was 110%; with SF-268 CNS, 104%; in the experiment on SF-295 CNS it was 59.2%; with SF-539 CNS, 106%. Further, the growth with UACC-257 melanoma is 88.1%; in the experiment on M14 melanoma, 72.9%.
For `CC(C)(C)c1cc(C=O)cc(C(C)(C)C)c1O`, the growth in the experiment with DU-145 prostate is 103%; in the experiment on MALME-3M melanoma, 101%; in the experiment with MDA-MB-231 breast it was 87.5%; in the experiment with RXF 393 renal, 104%; with SF-268 CNS, 96.6%; with SF-295 CNS, 112%. For the same compound, the figures for the growth in the experiment with SF-539 CNS, with UACC-257 melanoma and in the experiment on M14 melanoma were 102%, 102% and 101%, respectively.
As for `CCN(c1ccccc1)S(=O)(=O)c1cc([N+](=O)[O-])ccc1Cl`, the growth with DU-145 prostate is 94%; with MALME-3M melanoma it was 67.6%; in the experiment on MDA-MB-231 breast, 56.3%; with RXF 393 renal, 40.7%; in the experiment with SF-268 CNS it was 77.4%; in the experiment on SF-295 CNS, 110%. In addition, the growth in the experiment with SF-539 CNS is 36.2%; in the experiment with UACC-257 melanoma, 64.6%; in the experiment with M14 melanoma, 70.9%.
For `CC/C(=C\c1ccc(OC)cc1)C(=O)c1ccc(OC)cc1`, the growth is 105% in the experiment on DU-145 prostate; 114% in the experiment on MALME-3M melanoma; 96.4% with MDA-MB-231 breast; 126% in the experiment with RXF 393 renal; 101% with SF-268 CNS; 76.5% in the experiment on SF-295 CNS. The growth in the experiment on SF-539 CNS is 96.5%; in the experiment with UACC-257 melanoma, 101%; with M14 melanoma, 102%.
Regarding `Cc1cccc(C)c1N=c1oc2ccc(Cl)cc2nc1-c1ccccc1O`, the growth with DU-145 prostate was 120%; with MALME-3M melanoma, 105%; with MDA-MB-231 breast, 83.6%; with RXF 393 renal it was 90.9%; in the experiment with SF-268 CNS it was 92.1%; in the experiment on SF-295 CNS, 106%. The growth in the experiment with SF-539 CNS is 99.5%; with UACC-257 melanoma it was 90.8%; with M14 melanoma, 80.5%.
On to `N#C/C(=C\c1cccc(C#N)c1)c1ccccc1`, for which the growth in the experiment on DU-145 prostate was 101%; in the experiment with MALME-3M melanoma, 98.9%; in the experiment on MDA-MB-231 breast, 102%; in the experiment with RXF 393 renal, 108%; in the experiment with SF-268 CNS, 99%; in the experiment on SF-295 CNS, 99.5%. Besides, the growth in the experiment with SF-539 CNS was 99.4%; in the experiment on UACC-257 melanoma it was 99.2%; in the experiment with M14 melanoma, 104%.
For the compound `O=C1c2ccccc2C(=O)c2c([N+](=O)[O-])ccc(Cl)c21`, the growth in the experiment on DU-145 prostate was 101%; with MALME-3M melanoma, 116%; in the experiment with MDA-MB-231 breast, 103%; in the experiment on RXF 393 renal, 94.3%; in the experiment on SF-268 CNS it was 87.4%; in the experiment with SF-295 CNS it was 116%. Besides, the results for the growth in the experiment with SF-539 CNS, in the experiment on UACC-257 melanoma and with M14 melanoma were 99.1%, 96.2% and 108%, respectively.
`C=C(CBr)[C@@H]1CC[C@]2(COC(C)=O)CC[C@]3(C)[C@H](CC[C@@H]4[C@@]5(C)CCCNC(C)(C)[C@@H]5CC[C@]43C)[C@@H]12`: the growth was 66.3% in the experiment with DU-145 prostate; 71% in the experiment on MALME-3M melanoma; 65.6% in the experiment on MDA-MB-231 breast; 56% in the experiment on RXF 393 renal; 50.3% in the experiment on SF-268 CNS; 59.5% in the experiment with SF-295 CNS. Further, the figures for the growth in the experiment on SF-539 CNS, in the experiment with UACC-257 melanoma and in the experiment with M14 melanoma were 49.7%, 23.4% and 40%, respectively.
Consider `CN1CCN(CCNc2nccc(-c3c(-c4cccc(O)c4)nc4sccn34)n2)S1(=O)=O`, for which the growth is 56.5% in the experiment on DU-145 prostate; -20% (active) with MALME-3M melanoma; 24.3% in the experiment with MDA-MB-231 breast; 39.2% in the experiment on RXF 393 renal; 85.6% with SF-268 CNS; 95.9% in the experiment with SF-295 CNS. In addition, the figures for the growth in the experiment on SF-539 CNS, with UACC-257 melanoma and in the experiment with M14 melanoma were 79.9%, -10.6% (active) and -4.02% (active), respectively.
In the case of `N#CC1=C(N)Oc2c(cnn2-c2ccc([N+](=O)[O-])cc2[N+](=O)[O-])C1c1ccccc1` (stereo unspecified), the growth is 114% in the experiment with DU-145 prostate; 99.8% in the experiment with MALME-3M melanoma; 105% in the experiment on MDA-MB-231 breast; 110% in the experiment on RXF 393 renal; 102% in the experiment with SF-268 CNS; 93.3% in the experiment on SF-295 CNS. Also, the results for the growth in the experiment with SF-539 CNS, in the experiment on UACC-257 melanoma and in the experiment on M14 melanoma were 98.2%, 94.1% and 95.3%, respectively.
As to `COc1cc2cc(Oc3cccc(NC(=O)Nc4cc(C(F)(F)F)cc(C(F)(F)F)c4)c3)c(C)nc2cc1OC`, the growth with DU-145 prostate is 19.5%; in the experiment with MALME-3M melanoma it was -3.13% (active); with MDA-MB-231 breast it was -36.1% (active); with RXF 393 renal, -24.5% (active); in the experiment with SF-268 CNS it was 15.3%; in the experiment on SF-295 CNS, -59.2% (active). Also, the growth in the experiment on SF-539 CNS was -40.9% (active); in the experiment with UACC-257 melanoma it was -4.68% (active); in the experiment with M14 melanoma, 9.04% (active).
For the compound `Cc1ccc(C(=O)/C(=C/c2ccc([N+](=O)[O-])cc2)SCc2ccc(Cl)cc2)cc1`, the growth with DU-145 prostate was 86.9%; in the experiment with MALME-3M melanoma, 83.3%; in the experiment on MDA-MB-231 breast, 83.8%; in the experiment on RXF 393 renal, 95.4%; in the experiment on SF-268 CNS, 69.8%; in the experiment with SF-295 CNS, 83.3%. For the same compound, the growth was 112% in the experiment on SF-539 CNS, 83% with UACC-257 melanoma and 74.6% with M14 melanoma.
Take `NC(=S)N1N=C(c2ccccc2)CC1c1cn(-c2ccccc2)nc1-c1ccc(OCc2ccccc2)cc1` (stereo unspecified): the growth is 104% with DU-145 prostate; 101% with MALME-3M melanoma; 99.2% with MDA-MB-231 breast; 110% with RXF 393 renal; 101% in the experiment with SF-268 CNS; 105% in the experiment on SF-295 CNS. The growth in the experiment on SF-539 CNS is 102%; in the experiment with UACC-257 melanoma it was 92.9%; in the experiment with M14 melanoma, 101%.
Turning to `O=C(Nc1ncc(Cc2cc(Cl)ccc2Cl)s1)c1cccs1`, the growth in the experiment with DU-145 prostate was 81.1%; with MALME-3M melanoma, 50%; in the experiment with MDA-MB-231 breast, 79.8%; with RXF 393 renal, 56%; in the experiment on SF-268 CNS, 74.9%; in the experiment on SF-295 CNS it was 50.4%. The growth in the experiment with SF-539 CNS was 73.9%; with UACC-257 melanoma, 78.6%; in the experiment with M14 melanoma it was 42.9%.
`O=C1C=CC(=O)N1c1cccc(Cl)c1`: the growth in the experiment with DU-145 prostate is 123%; in the experiment with MALME-3M melanoma, 120%; with MDA-MB-231 breast it was 132%; with RXF 393 renal, 116%; in the experiment with SF-268 CNS, 108%; in the experiment with SF-295 CNS, 107%. The growth was 113% with SF-539 CNS, 97.1% with UACC-257 melanoma and 114% in the experiment with M14 melanoma.
In the case of `O=C1CC(=O)OC(c2ccc([N+](=O)[O-])cc2)O1`, the growth in the experiment on DU-145 prostate was 13.9%; with MALME-3M melanoma it was -36.6% (active); in the experiment with MDA-MB-231 breast it was -3.22% (active); in the experiment on RXF 393 renal it was -91% (active); in the experiment on SF-268 CNS, 4.85% (active); in the experiment with SF-295 CNS, 70.3%. Moreover, the results for the growth with SF-539 CNS, in the experiment on UACC-257 melanoma and with M14 melanoma were -69.9% (active), -23.6% (active) and -64.4% (active), respectively.
Regarding `Clc1ccc(-c2ccc(CNCC3CCNCC3)o2)c(-c2ccccc2)c1`, the growth is -94.2% (active) in the experiment with DU-145 prostate; -85.4% (active) with MALME-3M melanoma; -86.5% (active) in the experiment with MDA-MB-231 breast; -88.2% (active) in the experiment on RXF 393 renal; -82% (active) in the experiment with SF-268 CNS; -86.1% (active) with SF-295 CNS. Further, the growth in the experiment with SF-539 CNS was -90.3% (active); with UACC-257 melanoma, -75.3% (active); with M14 melanoma it was -83.3% (active).
